HepG2 tox = qHTS for Inhibitors of TGF-b: Cytotox Counterscreen | actives 0.76% (n = 410,000) | Potency, µM (highest dose often 46.1 µM), for the others: at the top dose activity change, negative = cytotoxicity, usual class: cytotoxic | HepG2 CAGA-GFP viability, ATP luminescence, 18 h; further: potency means the concentration at half of the fitted maximal effect
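HepG2 CAGA-GFP cells (1000/well, DMEM with 1% FBS) received compound, then TGF-beta at 500 pg/mL final, and were incubated 18 hours at 37 degrees C. Viability was read by CellTiter-Glo luminescence. Media-only wells were set as complete cell-killing and DMSO as no toxicity.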
ATXN2 expr inh = Primary qHTS for Inhibitors of ATXN expression | HEK-293 ATXN2-luciferase reporter, luminescence, 24 h | Potency, µM (series often up to 57 µM), for inactives: at the top dose activity change, negative = inhibition, usual class: inhibitors | actives 0.72% (n = 360,000); further: potency means the concentration at half of the fitted maximal effect; on the % scale 0 is the no-effect control and ±100 the full control effect; nearly all actives have a fitted effect of over 55% in size
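qHTS (up to 57 uM final) was run with 24 h compound exposure of reporter cells at 37 °C. Each well was multiplexed: SteadyGlo luminescence measured ATXN2-luciferase expression after a fluorogenic Gly-Phe-AFC viability readout (25 uM final).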
CtBP-E1A inh = qHTS Assay for Inhibitors of the CtBP/E1A Interaction. AlphaScreen GST-E1A/His-CtBP binding, 1536-well; active compounds read low. AID 651724, 2012. CtBP / adenovirus E1A interaction (AlphaScreen). activity change, % (no concentration beside the values). actives 0.49% (n = 340,000); in the data active means activity change below about -65%; inconclusive means mostly about -30% to -63%; further: on the % scale 0 is the no-effect control and ±100 the full control effect
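Steps: dispense buffer (Tris pH 8.0, NaCl 300 mM, TCEP 1 mM, BSA, Tween 20); add 5X protein mix (GST-E1A, His-CtBP, 125 nM each); pin 23 nL compound; 2 h at 37 °C, dark; add 5X beads (50 ug/mL); 1 h; read.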
TGFb inhibitor = qHTS for Inhibitors of TGF-b | actives 1.2% (n = 410,000) | HepG2 CAGA-GFP TGF-b/SMAD3 reporter, GFP fluorescence, 18 h; TGF-beta stimulated, 500 pg/mL final | Potency, µM (top dose mostly 46.1 µM), inactives show top-dose activity, negative = inhibition, actives largely listed as inhibitors | AID 588855, 2011; further: potency means the concentration at half of the fitted maximal effect; on the % scale 0 is the no-effect control and ±100 the full control effect; nearly all actives have a fitted effect of over 65% in size
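First, reporter cells (HEPG2 CAGA-GFP) rested 2 h at 37 degrees C. Next, compounds were pinned in and TGF-beta added to 500 pg/mL final. After 18 h, GFP was imaged per cell and summed per well.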
Six1-Eya2 blk = qHTS Assay for Inhibitors of the Six1/Eya2 Interaction | AlphaScreen GST-Six1/His-Eya2 binding, biochemical; active compounds read low | AID 651725, 2012 | actives 0.56% (n = 360,000) | Homeobox protein SIX1 (Homo sapiens) + Protein phosphatase EYA2 (Homo sapiens), … | activity change, % (concentration not given with the values); in the data active means activity change below about -65%; inconclusive means mostly about -30% to -63%; further: on the % scale 0 is the no-effect control and ±100 the full control effect
Target sequence (O00167 whole entry, looked up): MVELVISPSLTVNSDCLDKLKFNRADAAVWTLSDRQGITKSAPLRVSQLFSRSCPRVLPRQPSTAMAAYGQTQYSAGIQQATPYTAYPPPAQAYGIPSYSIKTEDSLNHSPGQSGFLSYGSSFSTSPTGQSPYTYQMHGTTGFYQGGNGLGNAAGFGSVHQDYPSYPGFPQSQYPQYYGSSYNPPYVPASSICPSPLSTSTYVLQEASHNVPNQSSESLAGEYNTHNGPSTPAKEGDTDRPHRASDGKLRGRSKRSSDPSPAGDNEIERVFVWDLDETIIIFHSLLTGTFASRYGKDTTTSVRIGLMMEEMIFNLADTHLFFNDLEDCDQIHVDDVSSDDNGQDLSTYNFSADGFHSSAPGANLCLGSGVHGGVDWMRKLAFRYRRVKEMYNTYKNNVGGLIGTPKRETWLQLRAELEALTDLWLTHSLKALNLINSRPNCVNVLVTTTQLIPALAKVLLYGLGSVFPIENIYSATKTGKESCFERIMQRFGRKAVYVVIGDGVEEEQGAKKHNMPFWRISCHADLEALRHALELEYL
Target sequence (Q15475 whole entry, looked up): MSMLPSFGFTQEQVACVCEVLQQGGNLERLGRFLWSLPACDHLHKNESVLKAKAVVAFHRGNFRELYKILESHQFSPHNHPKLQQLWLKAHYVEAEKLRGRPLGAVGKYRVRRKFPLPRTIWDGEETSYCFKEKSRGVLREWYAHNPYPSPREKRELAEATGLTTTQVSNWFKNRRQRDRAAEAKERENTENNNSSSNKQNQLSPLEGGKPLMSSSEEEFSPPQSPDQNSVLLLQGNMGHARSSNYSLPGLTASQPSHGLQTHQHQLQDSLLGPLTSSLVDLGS
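Six1/Eya2 binding was read as AlphaScreen signal after compounds were pinned into GST-Six1 plus His-tagged Eya2 (5X stock 250/500 nM) in pH 8.0 Tris/NaCl/TCEP buffer, beads added, then incubated 1 h, 37 C, dark.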
S2 tox = Viability Counterscreen for Primary qHTS for Inhibitors of ATXN expression; actives 0.49% (n = 400,000); Potency, µM (titrated, usually from 56.7 µM), hits mostly cytotoxic; S2 cells (HEK-293 line with an ATXN2-luciferase reporter) viability, CellTiter-Fluor protease fluorescence, 24 h; further: potency means the concentration at half of the fitted maximal effect; nearly all actives have a fitted effect of over 40% in size
* hit, by the source's call; i = inactive; ? = inconclusive; . = no result shown; ! = not active in a repeat; [ ] = remark or other dose. Sampled rows, rich in hits. Any-hit rate of the full collection: about 2.8%. Unless noted, the call rests on the fitted dose curve; in most records, active means well fitted curve in the direction sought with a large enough effect; inconclusive means small, poorly fitted or top-dose-only effect, or another doubt; inactive means no such curve, though single readings can be large; an effect the other way counts as inactive or inconclusive.

SMILES	HepG2 tox	ATXN2 expr inh	CtBP-E1A inh	TGFb inhibitor	Six1-Eya2 blk	S2 tox
COc1cccc(-c2nc(CS(=O)CC(=O)N3CCN(c4cccc(C(F)(F)F)c4)CC3)c(C)o2)c1 (configuration not stated)	-38%	.	.	16µM*	.	.
O=c1c2ccccc2sn1-c1cccc(Cl)c1	-65%	-25%	-3	?	-11	25µM*
COc1ccc(C)cc1NS(=O)(=O)c1c(C(=O)N2CCCCCC2)c(C)n(C)c1C	-4%	-2%	.	19%	.	i
CN(C)c1ccc(-c2nc3ncc(Cl)c(N4CCN(CC(=O)Nc5nccs5)CC4)c3[nH]2)cc1	.	14%	.	.	.	.
Cc1ncc2c(c1CNC(=O)c1cncs1)CCN(C(=O)c1cccc(-c3cccc(F)c3)c1)C2	.	.	.	.	.	i
O=C(CN(C1CCCCC1)S(=O)(=O)c1ccccc1)NCC1CCCO1 (configuration not stated)	-1%	-8%	-10	6%	27	i
CCOC(=O)CSc1nc2ccccc2c(=O)n1CCc1ccc(OC)c(OC)c1	-10%	8%	.	-5%	.	i
O=C(CCN1C(=O)/C(=C/c2ccco2)SC1=S)Nc1ccc(O)cc1C(=O)O	3%	-28%	0	9%	-68*	?
O=C1CN(C(=O)c2ccc(S(=O)(=O)N3CCCCC3)cc2)C(c2ccc(F)cc2)c2cc(F)ccc2N1 (configuration not stated)	-21%	0%	.	-14%	.	i
COc1ccc(-c2n[nH]c(C)c2-c2cscn2)c(O)c1	-3%	1%	-6	-1%	1	i
O=C(O)CCn1cc(/C=C/C(=O)c2ccc(Cl)cc2)c(-c2ccc(Br)cc2)n1	16µM*	?	3	?	-4	i
Cc1n[nH]c(=O)nc1N/N=C/c1ccco1	-141%	-8%	?	3%	-68*	i
OC(c1ccccn1)(c1ccccn1)c1ccccn1	9%	?	-2	0%	-85*	?
COc1cc(NC(=O)Nc2nc(C(N)C3CCCCC3)cs2)cc(OC)c1OC (configuration not stated)	11µM*	?	-16	?	-15	?
COc1ccc(-c2nn3c(-c4cc(C)[nH]n4)nnc3s2)cc1	3%	.	.	10%	.	.
COc1ccc(Nc2nc(-c3ccc(C)cc3)nc3ccccc23)c(OC)c1	-31%	.	.	?	.	.
Cn1c(=O)n(-c2ccc(C(C)(C)C#N)cc2)c2c3cc(-c4cnc5ccccc5c4)ccc3ncc21	-15%[92.2 µM]	?	.	?	.	.
CCOC(=O)c1sc(NC(=O)CSc2n[nH]c(-c3ccncc3)n2)c(C#N)c1C	-41%	-10%	-1	?	-3	i
CCOc1ccc(NC(=O)N(Cc2ccc(CC)cc2)Cc2cn[nH]c2-c2ccc(OC)cc2)cc1	-17%	.	.	8.9µM*	.	.
CCOC(=O)c1ccc(NC(=O)CN(c2ccc(C)cc2)S(=O)(=O)c2c(C)noc2C)cc1	-30%	?	.	?	.	?
CCCC(=O)N1CCCC(c2cc(C(=O)Nc3ccccc3)no2)C1 (configuration not stated)	10µM*	11µM*	1	1%	2	i
COc1ccc(Cl)cc1S(=O)(=O)N1CCN(C(=O)c2cc(-c3ccc(Br)cc3)n[nH]2)CC1	-1%	.	.	8.9µM*	.	.
CS(=O)(=O)c1ncc(Cl)c(C(=O)N2CCN(c3cccc(Cl)c3)CC2)n1	3.5µM*	.	.	2.8µM*	.	.
O=c1cc(C(F)(F)F)nc(SC/C=C/c2ccccc2)[nH]1	-33%	.	.	14µM*	-2	i
COc1cc(CNCCCN2CCOCC2)cc(Br)c1OCc1ccc(Cl)cc1	-117%	21µM*	-5	?	0	.
SMILES	HepG2 tox	ATXN2 expr inh	CtBP-E1A inh	TGFb inhibitor	Six1-Eya2 blk	S2 tox
CCOC(=O)C[n+]1ccc2c([nH]c3ccccc32)c1C	5%	-3%	-2	1%	-9	.
COc1ccc(N=C2C(=Nc3ccc(OC)cc3)N(c3ccc(OC)cc3)C(=S)N2C)cc1	-22%	-5%	-80*	-8%	-69*	i
COc1ccc(-c2nnc3n2N=C(C)CS3)cc1	-14%	8%	0	2%	-2	i
CCCCCCCCCC[n+]1ccc(/C=C/c2c(C)[nH]c3ccccc23)cc1	-101%	.	.	211%	.	.
COC(=O)c1sc2cc(C(F)(F)F)cnc2c1-c1cccnc1	-17%	-7%	-15	1%	-72*	i
CCOC(=O)COc1ccccc1C1C(C(=O)OC)=C(C)NC2=C1C(=O)c1ccccc12 (configuration not stated)	-62%	-7%	.	16µM*	.	?
COc1cc2c(cc1OC)C(C)N(C(=O)c1cc3c(s1)-c1c(C)cccc1OC3)CC2 (configuration not stated)	-33%	?	-1	?	-4	?
COc1ccc(Cc2nnc(NN)[nH]c2=O)cc1OC	-11%	4%	1	5%	-91*	i
Cc1ccc(NC(=O)c2c3c(nc4ccccc24)C(=O)N(C2CCCCC2)C3)cc1F	8%	.	.	41%	.	.
Nc1c(O)cccc1C(=O)C[C@@H](N)C(=O)O	.	.	.	.	.	i
CCOC(=O)C1CCN(Cc2cn3c(-c4ccc(OC)cc4)nnc3s2)CC1	-2%	7%	.	4%	.	i
O=C(NC(NC(=S)Nc1cc(Cl)ccc1Cl)C(Cl)(Cl)Cl)c1ccco1 (configuration not stated)	-29%	?	12	16µM*	-22	i
C[C@@H]1CC=CC=CC=CC=C[C@@H](O[C@@H]2O[C@H](C)[C@@H](O)[C@H](N)[C@H]2O)C[C@@H]2O[C@](O)(C[C@@H](O)C[C@@H]3O[C@@H]3C=CC(=O)O1)C[C@H](O)[C@@H]2C(=O)O	.	13%	.	.	.	.
CS(=O)(=O)c1nc(-c2ccccc2)cc(C(F)(F)F)n1	13µM*	?	4	?	-3	.
COc1ccc(O)c(/C=N/NC(=S)Nc2cccc(S(=O)(=O)N(C)C)c2)c1	12%	?	-3	?	-90*	i
CC(=O)N1CCc2c(sc(NC(=O)CSc3ccccc3)c2-c2nc3ccccc3s2)C1	-7%	.	.	-22%	.	.
O=[N+]([O-])c1ccc(/C=N/Nc2ncccc2[N+](=O)[O-])s1	5µM*	-5%	17	-17%	18	i
O=[N+]([O-])c1cc(Cl)ccc1Nc1ccccc1	2%	.	.	-4%	-78*	i

Assay outcomes as filed in PubChem.
